From PMC10726135, “HNF4α isoforms regulate the circadian balance between carbohydrate and lipid metabolism in the liver”
The full ranking holds about 18,000 sequences; the median of “log2 normalized intensity” is about 0.36, and the highest 2% start at about 7.3. This excerpt belongs to a sample that is enriched for the highest values.

What follows are sequences tested against T1, HNF4alpha8 (COS-7 nuclear extract) (Homo sapiens, UniProt P41235-5 1-452) (assay: protein-binding microarray; COS-7 nuclear extract on double-stranded Agilent 4x180k PBM; binding buffer, salt, pH and temperature not given in the material; high values mean tight binding). Details: chain copies: 2; label: 3' end of strand 1 on the slide; dsDNA, one strand shown.
T1 sequence: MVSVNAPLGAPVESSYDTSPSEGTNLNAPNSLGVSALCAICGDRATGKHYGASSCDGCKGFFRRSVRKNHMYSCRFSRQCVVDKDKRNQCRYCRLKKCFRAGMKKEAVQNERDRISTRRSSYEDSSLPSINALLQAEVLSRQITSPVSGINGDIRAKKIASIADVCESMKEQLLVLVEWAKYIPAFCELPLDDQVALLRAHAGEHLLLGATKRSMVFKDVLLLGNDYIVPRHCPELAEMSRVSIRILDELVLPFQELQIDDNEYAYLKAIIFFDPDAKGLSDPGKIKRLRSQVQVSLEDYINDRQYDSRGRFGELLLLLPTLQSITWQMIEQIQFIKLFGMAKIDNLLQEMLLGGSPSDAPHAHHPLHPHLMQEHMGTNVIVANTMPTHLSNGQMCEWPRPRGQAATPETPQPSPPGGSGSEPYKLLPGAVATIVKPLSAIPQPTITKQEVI
In short: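 A human HNF4α isoform was expressed in COS-7 cells by transient CaPO4 transfection, and nuclear extracts were prepared. These were applied to a custom Agilent SurePrint G3 4x180k array carrying ~44,000 test sequences in quadruplicate as double-stranded ~60-nt oligonucleotides, and an Agilent G2565CA scanner imaged bound HNF4α at 2-µm resolution. The background-corrected, normalized gProcessedSignal from Agilent software was used as the binding signal.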

Sequence | binding signal [log2 normalized intensity]
CTAAGCAGGCACATTCCAGGACCTTTGCTCGCCTAGGGAGATTAGAGTATCGGTCGA | 4.83
ATTATGGTAGGCAGCCTCTGAGATGGACTCGCCTAGGGAGATTAGAGTATCGGTCGA | 3.96
GGCCGTGAAGCCGTCCTGTCCTGGACTTTCGCCTAGGGAGATTAGAGTATCGGTCGA | 4.47
CTCTCCCTCCTCTCTGAGCAGTCAAACTGGGCCTAGGGAGATTAGAGTATCGGTCGA | 1.89
TCAGAGGAATGTCTGACCAACCTGTCCAAAGCCTAGGGAGATTAGAGTATCGGTCGA | -0.555
GTTAAGTGAGTGGACTTTGGTCCTGGTCAGGCCTAGGGAGATTAGAGTATCGGTCGA | 7.53
AGATGGTCAAAGGTTGATGGTATGTTTCAGGCCTAGGGAGATTAGAGTATCGGTCGA | 3.86
CAATAAGGACTTTGGACCGTCTTGTGGATCGCCTAGGGAGATTAGAGTATCGGTCGA | 6.72
CGACCTTTGCTCCCGACTCTGAGGCTCCATGCCTAGGGAGATTAGAGTATCGGTCGA | 5.96
CTCCTTGGAAGTCGCCGTGAGGTTATTTGCGCCTAGGGAGATTAGAGTATCGGTCGA | 0.914
GACATAAATCACATTGTTAGCATAGCCTATGCCTAGGGAGATTAGAGTATCGGTCGA | -0.813
GCCAGGCAGGACAGTTTTGTGTGTTTAATGGCCTAGGGAGATTAGAGTATCGGTCGA | 0.878
GGCCAGATAAAGCAGGTTGTACCTTGACCCGCCTAGGGAGATTAGAGTATCGGTCGA | 9.73
AGCATGTTTGGTGACCCGTGACCCTCAGGAGCCTAGGGAGATTAGAGTATCGGTCGA | 3.82
GGACTTTGAACCTTGGGTCTGTAATCTCACGCCTAGGGAGATTAGAGTATCGGTCGA | 7.84
TGACTTTCTTCCTATGGGATCAAAGTGCGAGCCTAGGGAGATTAGAGTATCGGTCGA | 5.69
GTATTAACATGTAAATATGACCTTTGCTTTGCCTAGGGAGATTAGAGTATCGGTCGA | 7.1
CAATCAGCCTTAGGTATGCCCCATGGTAAGGCCTAGGGAGATTAGAGTATCGGTCGA | 1.49
TACTCATGTGGTCCTAAGACTAACCTTTGAGCCTAGGGAGATTAGAGTATCGGTCGA | 7.11
AGATCTGGATATGCCTGGGGTTCCAGTTACGCCTAGGGAGATTAGAGTATCGGTCGA | 0.546
CTCCTGGACTTTGGTCTCATGGGCCTAAACGCCTAGGGAGATTAGAGTATCGGTCGA | 5.27
GGCAGTCGTGATAGTGACCACCTGGTGGACGCCTAGGGAGATTAGAGTATCGGTCGA | 1.42

Sequence | binding signal [log2 normalized intensity]
CTGATTTAGCTATTTGACCTTCGGCCTCAAGCCTAGGGAGATTAGAGTATCGGTCGA | 8.73
TTTGTCACATTCCAGACTTTGTACAAGGGCGCCTAGGGAGATTAGAGTATCGGTCGA | 3.1
ATTCTTTGCCATGACCTTTGAAGCCCAGAAGCCTAGGGAGATTAGAGTATCGGTCGA | 5.57
GACATCTGGAAATGTTTGTAGGGACTTTGAGCCTAGGGAGATTAGAGTATCGGTCGA | 5.1
CTTGACTTTGGACTTTCAAAAGTTAAGGTCGCCTAGGGAGATTAGAGTATCGGTCGA | 3.98
GGGAGGAGGGCAACCTTTGAACTGGGTCTTGCCTAGGGAGATTAGAGTATCGGTCGA | 4.84
TCTTTCAGTGTTGACCTTTGAACATTTCTTGCCTAGGGAGATTAGAGTATCGGTCGA | 8.97
GGCCAGGTGGGCTGCTCCCAGTGCCCTTTGGCCTAGGGAGATTAGAGTATCGGTCGA | 4.47
GGGTCAGTTTATCTAAGATTCCCCCTACCCGCCTAGGGAGATTAGAGTATCGGTCGA | 4
CTTGGGGGAGGAGGGCAACCTTTGAACTGGGCCTAGGGAGATTAGAGTATCGGTCGA | 6.02
CAAGGAAAGATAAATAGTGACAAATTGTATGCCTAGGGAGATTAGAGTATCGGTCGA | -0.0347
TGGACTTTGATCCTGATGACTGCAGAGCTTGCCTAGGGAGATTAGAGTATCGGTCGA | 6.16
GAGCTCAGTCACAGCAGTGGACTTTGACCTGCCTAGGGAGATTAGAGTATCGGTCGA | 11.7
GGCTCCCTGGGGTTAAAATGTTTACTGAAGGCCTAGGGAGATTAGAGTATCGGTCGA | 0.937
CCCTTCCTGCTTCCAGGCTTGTACCTTGACGCCTAGGGAGATTAGAGTATCGGTCGA | 3.23
GCTCTCCGTGGACTTTGCCCCCTACAGTTTGCCTAGGGAGATTAGAGTATCGGTCGA | 10.5
TTCCAGGCTTGTACCTTGACCTTCTCTGTTGCCTAGGGAGATTAGAGTATCGGTCGA | 6.19
CCACTGCGACCTTTGCCCTCCCTAAATCCAGCCTAGGGAGATTAGAGTATCGGTCGA | 7.84
GTCAGATGACAGAATTGGTCCTGGAACTCAGCCTAGGGAGATTAGAGTATCGGTCGA | 0.192
AGCTGCCCTTTGCACATGCCCCTCCCAGGGGCCTAGGGAGATTAGAGTATCGGTCGA | 2.81
TCCGCTTGCCTGAGGGTCATGACTAAAGCAGCCTAGGGAGATTAGAGTATCGGTCGA | 1.13
AAGTGACCCTGGTCTTTGCCCTTTCCTAGAGCCTAGGGAGATTAGAGTATCGGTCGA | 3.98

Sequence | binding signal [log2 normalized intensity]
CCCCCACTGCCTGACCCCAAGTAATAGCCGGCCTAGGGAGATTAGAGTATCGGTCGA | 5.69
TGTATACTTATGTAGAAAGATATCTCTGTGGCCTAGGGAGATTAGAGTATCGGTCGA | 1.3
TGTCTACCCTTTTGCCCTTTGAGCTTCTGTGCCTAGGGAGATTAGAGTATCGGTCGA | 5.93
AAGAAGAGCTCAGTCACAGCAGTGGACTTTGCCTAGGGAGATTAGAGTATCGGTCGA | 7.41
CAGCCTTTGGACTTTGAACTGCAACATCAGGCCTAGGGAGATTAGAGTATCGGTCGA | 8.89
CTTCCACCCACTTTATCTTCTATAGGAATTGCCTAGGGAGATTAGAGTATCGGTCGA | 0.738
GCCAGCCAGGGCCACCCATCAGTGGACTTTGCCTAGGGAGATTAGAGTATCGGTCGA | 7.34
AAAGGTCATCGCACCGGCAGGGGAGAACTTGCCTAGGGAGATTAGAGTATCGGTCGA | 1.24
ATTTTTCCCTTTGATATTTATCAAGATGAAGCCTAGGGAGATTAGAGTATCGGTCGA | 0.842
ACAGGGAAAGTATGGGTCAGCCCTGCCATCGCCTAGGGAGATTAGAGTATCGGTCGA | -0.943
GGACTTCTCTGCCCTCTTCCCTCTACCTCTGCCTAGGGAGATTAGAGTATCGGTCGA | 1.97
CTTGGCTGTGTCCCTTGACCAAAGGTCACTGCCTAGGGAGATTAGAGTATCGGTCGA | 7.67
AGCAATCATATATGCATTTGTCTCAGGTGGGCCTAGGGAGATTAGAGTATCGGTCGA | 1.26
TCTTTCAAGATAACAAGGCAAACTTTATCAGCCTAGGGAGATTAGAGTATCGGTCGA | -0.554
ATTCTCACCACTAGGAAACTGACCTTTGCTGCCTAGGGAGATTAGAGTATCGGTCGA | 6.07
TTTCAACATTTAACTTAACCACTCAATCAGGCCTAGGGAGATTAGAGTATCGGTCGA | -0.86
AGGGATTCCTGAAGATCGCAGACTTTGGACGCCTAGGGAGATTAGAGTATCGGTCGA | 6.44
AAGATCATTCCAGGAATGTTCAAGAAGTTCGCCTAGGGAGATTAGAGTATCGGTCGA | 0.0918
ATATCTGCCTCAGTAGTAGTGAAAAATGAAGCCTAGGGAGATTAGAGTATCGGTCGA | 0.637
CATGAAGCTTCCCCTTTAACCAATATTAGCGCCTAGGGAGATTAGAGTATCGGTCGA | 0.107
TTGTTTAGGTACAAAGTCCATTGGAAGCCAGCCTAGGGAGATTAGAGTATCGGTCGA | 6.42
GACATGCAGTATGGGGACTTTGGACTCCTGGCCTAGGGAGATTAGAGTATCGGTCGA | 8.41

Sequence | binding signal [log2 normalized intensity]
GTCAAAACTTTGTTTGAGTTCCAAAGTCCAGCCTAGGGAGATTAGAGTATCGGTCGA | 7.18
CAAAATATCTCACTCCCACACTGGTAACCTGCCTAGGGAGATTAGAGTATCGGTCGA | 0.32
TTACCATATTTACTTATGGTTTGACCCTGCGCCTAGGGAGATTAGAGTATCGGTCGA | 5.23
GTGTTTGTCCTTTGTTGCAATGCTGGAACAGCCTAGGGAGATTAGAGTATCGGTCGA | 1.28
CCTTTGCACCAGAGATAATATGCTTACTTAGCCTAGGGAGATTAGAGTATCGGTCGA | 0.614
TTGATATTTATCAAGATGAACTTTGACCCAGCCTAGGGAGATTAGAGTATCGGTCGA | 11.2
TTCATCCCCACCCCCACTGCCTGACCCCAAGCCTAGGGAGATTAGAGTATCGGTCGA | 7.49
TTATCATTACTTCTCAACTGATATGGCTCTGCCTAGGGAGATTAGAGTATCGGTCGA | 0.393
CCGTTAGCCAATATTTGCAAGGCTGTTGGCGCCTAGGGAGATTAGAGTATCGGTCGA | -0.823
AAGGTTGGTTTTTGGAGACAGGAGTAGTCAGCCTAGGGAGATTAGAGTATCGGTCGA | 0.982
GTATGTTCTTAAGATAAGGACTGTTGGACCGCCTAGGGAGATTAGAGTATCGGTCGA | 4.24
GGTTCAAAGGTCATTTCTGCTTGCAACCAAGCCTAGGGAGATTAGAGTATCGGTCGA | 5.81
CCAGGCTGATTTAGCTATTTGACCTTCGGCGCCTAGGGAGATTAGAGTATCGGTCGA | 5.84
AAGACAGGGGCTATTTCTGACCTTTGCACCGCCTAGGGAGATTAGAGTATCGGTCGA | 10.2
ACCGGCAGAGAGAAGCCACTGCGACCTTTGGCCTAGGGAGATTAGAGTATCGGTCGA | 5.59
GTGTGACCTTTGCCTTCTTGACATCTCTCTGCCTAGGGAGATTAGAGTATCGGTCGA | 5.21
AAACAGAGGCTGAAATGGTTACAAAGGTCAGCCTAGGGAGATTAGAGTATCGGTCGA | 5.42
TGTGATGTGAAGAGTGTGGACTTTCACCTCGCCTAGGGAGATTAGAGTATCGGTCGA | 8.92
ACAGGAGATCAGATGGGGTGAACTTTGGACGCCTAGGGAGATTAGAGTATCGGTCGA | 9.11
ACAGCGTTTTCCCATTCATGACATTGATTTGCCTAGGGAGATTAGAGTATCGGTCGA | 1.47
